# Source: PubChem
# HT1080 IDH1KD tx: HT-1080 IDH1 knockdown cell toxicity (counter line) | Potency, µM (doses to about 46.1 µM), without a hit: top-dose activity, negative = toxicity, actives largely listed as cytotoxic | 360,000 compounds, 2% hits | HT-1080 IDH1 knockdown viability, ATP luminescence, 48 h;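 note: 0% = DMSO wells and -100% = cell-free medium wells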
#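 In this qHTS, HT-1080 cells depleted of IDH1 are exposed for 48 h at 37 °C to compound titrations. Toxicity is scored from CellTiter-Glo luminescence, with DMSO as full viability and medium alone as none.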
# SW480 rerep: inducers of DNA re-replication in SW480 colon cancer cells; SW480 DNA re-replication, Hoechst DNA content imaging, 48 h; Potency, µM (doses to about 46.1 µM), without a hit: at the top dose re-replication activation, hits mostly activators; 340,000 compounds, 1.8% hits; AID 624297; note: % of control where 0% means no effect; nearly all actives have a fitted effect of over 55% in size
#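 Image-based DNA-content assay: after two days of treatment, nuclei were labelled with the DNA dye Hoechst and imaged, and hits were compounds raising the count of nuclei showing high fluorescence intensity.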
# MCF10A rerep: DNA re-replication induction in MCF 10a cells; MCF 10A DNA re-replication, Hoechst nuclear intensity, 48 h; Potency, µM (series often up to 46.1 µM), for inactives: top-dose activity, positive = re-replication, usual class: activators; 350,000 compounds, 2.9% hits; AID 624296; note: % of control where 0% means no effect; nearly all actives have a fitted effect of over 50% in size
# KB-3-1 tox: KB-3-1 parental cell cytotoxicity; 400,000 compounds, 1.4% hits; Potency, µM (top dose mostly 46.1 µM), actives largely listed as cytotoxic; KB-3-1 viability, CellTiter-Glo ATP luminescence, 72 h; note: % is set by controls: 0 for no effect and ±100 for the full control effect; nearly all actives have a fitted effect of over 60% in size
#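 Parental KB-3-1 adenocarcinoma cells in phenol-red-free DMEM with 10% FBS were pin-treated with compounds at several concentrations, incubated 72 h at 37 °C, and viability read by CellTiter-Glo luminescence; concentration-effect curves were fitted after normalization.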
# HT1080NT lethal: kills 2HG-producing HT-1080-NT fibrosarcoma cells; AID 686970; 360,000 compounds, 1.6% hits; HT-1080-NT fibrosarcoma viability, CellTiter-Glo ATP luminescence, 48 h; Potency, µM (series often up to 46.1 µM), for inactives: top-dose activity, negative = less viability, usual class: cytotoxic;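 note: NT is the 2HG producing partner of a matched IDH1 knockdown line; 0% = DMSO-treated cells and -100% = media-only wells without cells; nearly all actives have a fitted effect of over 55% in size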
#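 Compounds were tested in concentration-response format on HT-1080-NT cells for 48 hours at 37 degrees C. Cell viability came from CellTiter-Glo luminescence; curves were classified by r2, response magnitude and activity.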
# KB-V1 MDR tox: kills drug-selected multidrug resistant KB-V1 cells. Potency, µM (highest dose often 46.1 µM), usual class: cytotoxic. KB-V1 MDR cells viability, CellTiter-Glo, 72 h. 400,000 compounds, 3.4% hits; note: % is set by controls: 0 for no effect and ±100 for the full control effect; nearly all actives have a fitted effect of over 60% in size
#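 Cytotoxicity via CellTiter-Glo luminescence after 72 h compound exposure at 37 degrees C. Cells: drug-selected KB-V1 line, DMEM phenol-red free plus 10% FBS. Compounds tested at multiple concentrations; normalized data fitted to concentration-effect curves.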
# * marks the source's active call; other numbers are inactive results; i = inactive; ? = inconclusive; . = no result given. A selection: hits, their analogues and other compounds. The true share with any hit is near 7.9%. Calls come from the whole dose curve; as a rule, active = well fitted curve in the direction sought with a large enough effect; inconclusive = small, poorly fitted or top-dose-only effect, or another doubt; inactive = no such curve, though single readings can be large; an effect the other way counts as inactive or inconclusive. Potency is the fitted concentration of half-maximal effect.
SMILES,HT1080 IDH1KD tx,SW480 rerep,MCF10A rerep,KB-3-1 tox,HT1080NT lethal,KB-V1 MDR tox
COC(=O)c1cccc(Nc2nc(-c3cccnc3)nc3ccccc23)c1,-12%,1%,?,i,-10%,?
Cc1nc(-c2ccccc2)nc2[nH]ccc(=O)c12,11%,-5%,4%,?,25%,9.2µM*
CN(C)c1ccc(C(=O)/C=C/c2cccnc2)cc1,?,?,?,18µM*,?,?
COc1ccc(O)c(/C=c2/sc3nc4cc(C)c(C)cc4n3c2=O)c1,?,16%,10%,?,?,18µM*
CN(Cc1ccccc1)C(=O)c1ccc(NC(=O)Cc2ccc(NC(=O)C3CCN(C(=O)CCc4ccccc4)CC3)cc2)cc1,?,?,15µM*,i,-22%,i
COc1cccc(C2c3cc4c(cc3OC(N3CCCC3)C2C)OCO4)c1O (stereo not given),?,?,?,21µM*,?,8.2µM*
COc1ccccc1CN(Cc1cc2cc(C)cc(C)c2[nH]c1=O)Cc1nnnn1CC1CCCO1 (stereo not given),?,0%,?,i,?,i
Cc1nnc(SCCn2c(N3CCC(C)CC3)nc3c2c(=O)n(C)c(=O)n3C)s1,0%,-10%,14%,?,4%,12µM*
COc1ccc(C(O)(CCC(C)C)C(CN2CCOCC2)c2ccc(Cl)cc2)cc1 (stereo not given),?,?,?,?,?,26µM*
Cc1c(C(=O)NCC2COc3ccccc3O2)oc2ccc(S(=O)(=O)N3CC(C)CC(C)C3)cc12 (stereo not given),-1%,?,24%,i,0%,?
COc1ccc(NC(=S)NCCC2=CCCCC2)cc1OC,8%,4%,0%,i,9%,i
COc1ccccc1N(C)S(=O)(=O)c1ccc(C(=O)N(C)Cc2cccc(OC)c2OC)cc1,-1%,.,.,i,-2%,i
COc1ccc(CNCCNC(=O)c2nonc2N)cc1OC,2%,-3%,16%,i,2%,i
CCn1c(C(=O)NCc2ccc(F)cc2)cc2oc3ccccc3c21,.,.,.,i,.,?
Cc1ccc(S(=O)(=O)N(C)C)cc1NC(=O)c1ccc(OC(F)(F)F)cc1,0%,8%,-6%,i,1%,i
